CBFb RUNX1 block: blocks binding between human CBF-beta and RUNX1; AlphaScreen CBFb-His/RUNX1-biotin binding, biochemical; Potency, µM (doses to about 59.8 µM), for inactives: at the top dose activity, negative = inhibition, usual class: inhibitors; 230,000 tested, under 10 active; further: % of control where 0% means no effect
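AlphaScreen proximity signal reports loss of binding between His-tagged CBF-beta and biotin-labelled RUNX1, each at 30 nM. Proteins are pre-associated for 20 minutes, compounds added for 15 minutes, then beads for 90 minutes, all at ambient temperature.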
Epigenetic derep: regulators of epigenetic silencing causing reporter derepression in mouse cells; murine LDR cells, GFP reporter derepression, 30 h; Potency, µM (top dose mostly 53.9 µM), without a hit: at the highest dose GFP activation, most hits filed as activators; 0.2% of 280,000 active; AID 1865; further: potency means the concentration at half of the fitted maximal effect; % of control where 0% means no effect; nearly all actives have a fitted effect of over 60% in size
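Derepression of a silenced CMV-GFP reporter in murine LDR cells is scored by enumerating GFP-positive cells with a laser-scanning microplate cytometer after 30 hours of treatment at 37 C.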
TRHR ag: activates the human TRH receptor | P34981 | TRHR cells, calcium flux fluo-8, FDSS agonist mode | activation, % at 2 µM | 0.18% of 360,000 active | AID 493084; in the data active means activation above about 30%; further: 0% is about no effect
Target sequence (P34981 whole entry, looked up): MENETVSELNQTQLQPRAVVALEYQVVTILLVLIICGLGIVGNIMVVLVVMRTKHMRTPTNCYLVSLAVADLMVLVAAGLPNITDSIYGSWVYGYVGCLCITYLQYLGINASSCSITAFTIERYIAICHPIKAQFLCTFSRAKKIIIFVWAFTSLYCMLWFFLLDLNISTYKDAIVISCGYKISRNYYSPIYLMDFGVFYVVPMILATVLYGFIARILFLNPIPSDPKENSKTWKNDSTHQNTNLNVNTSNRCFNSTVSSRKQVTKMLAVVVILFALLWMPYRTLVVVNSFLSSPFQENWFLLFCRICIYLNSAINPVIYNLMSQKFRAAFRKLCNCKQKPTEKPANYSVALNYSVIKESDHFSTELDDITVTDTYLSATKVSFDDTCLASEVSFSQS
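Agonist-mode FDSS calcium read (Ex 480/Em 530, 1 s cycles) in 1536-well TRHR cells with fluo-8 dye, after 10-cycle baseline and 23 nL compound addition; TRH at EC20 (10 nM final) added afterwards for the enhancer phase.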
MBNL1-CUG inh: blocks human MBNL1 binding to CUG repeat RNA; 0.036% of 280,000 active; Potency, µM (doses to about 57.5 µM), inactives show at the highest dose activity change, negative = inhibition, actives largely listed as inhibitors; Q9NR56; AID 2675; TR-FRET MBNL1-His/biotin-(CUG)12 binding, 665/545 ratio; active means well fitted inhibition curve with a large enough effect in the signal ratio, with a control signal flat, not every such curve was filed as active; inconclusive means small, poorly fitted or top-dose-only effect, or effect the other way, or a change in a side signal; inactive means no such curve, though single readings can be large or run the other way; the % refers to the signal ratio; further: potency means the concentration at half of the fitted maximal effect; on the % scale 0 is the no-effect control and ±100 the full control effect
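Ratiometric TR-FRET (665 over 545 nm, excitation 340 nm) tracks disruption of MBNL1-His/biotin-(CUG)12 complex after 60 min at room temperature, with compounds at 92 nM to 58 uM final.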
TRHR enhancer: allosteric enhancers of human TRH receptor; P34981; TRHR cells, fluo-8 calcium fluorescence, EC20 TRH enhancement; enhancement, % at 2 µM; 0.66% of 360,000 active; AID 493056; in the data active means enhancement above about 30%; further: 0% is about no effect
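Enhancer read-out: after compound pinning and an initial kinetic agonist-mode read, an EC20 of TRH (10 nM final) was injected and fluo-8 calcium signal (Ex 480/Em 530) followed at 1 s/cycle for 100 cycles in TRHR-expressing cells.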
IL-2 act: IL-2 activation | IL-2 activation reporter assay, cell-based qHTS; stimulated with anti-CD3/CD4/CD28 beads; in transgenic mouse T cells | activation, % (series mostly up to about 46 µM) | 0.065% of 360,000 active | AID 652025; in the data active means activation above about 50%; inconclusive means mostly about 30% to 49%; further: 0% is about no effect
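EGFP and DsRed fluorescence is measured by plate cytometry in unstimulated transgenic mouse T cells exposed to compound for 60 minutes, then stimulated 18 hours at 37 degrees C with anti-CD3/anti-CD4 beads plus anti-CD28.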
Active calls of the source: *. Most compounds without a hit are left out; they make up all but 0.88% or so of the library. Unless noted, the call rests on the fitted dose curve; in most records, active means well fitted curve in the direction sought with a large enough effect; inconclusive means small, poorly fitted or top-dose-only effect, or another doubt; inactive means no such curve, though single readings can be large; an effect the other way counts as inactive or inconclusive.

Results for COC(=O)CCC(=O)NC1CC(C)(C)Cc2c1cnn2-c1ccc(F)cc1 (stereo unspecified) ?
TRHR ag: 0; MBNL1-CUG inh: 5%; TRHR enhancer: 38*; IL-2 act: -2

How did Cc1ccc(/C=C/c2onc(C)c2S(=O)(=O)N2CCC(C(=O)N3CCC(N(C)C(C)C)CC3)CC2)cc1 do in these assays?
Epigenetic derep: 7%; TRHR ag: 2; TRHR enhancer: -8

What do the screens show for `CCOc1ccc(NC(=O)Nc2cnccn2)cc1`?
CBFb RUNX1 block: 4%; Epigenetic derep: 2%; TRHR ag: 0; MBNL1-CUG inh: -4%; TRHR enhancer: 36*; IL-2 act: -3

What do the screens show for `COc1cccc(C(=O)NCC(c2ccc3c(c2)OCO3)N2CCN(C)CC2)c1` (stereo unspecified)?
Epigenetic derep: 2%; TRHR ag: 0; TRHR enhancer: 2

Results for Cc1cc2oc(C(=O)N(Cc3ccc(N(C)C)cc3)Cc3ccco3)c(C)c2cc1Cl ?
Epigenetic derep: 0%; TRHR ag: 0; TRHR enhancer: -1

Results for COc1cc(/C=N/NC(=O)c2cccnc2)ccc1OCC(=O)N1CCOCC1 ?
CBFb RUNX1 block: -2%; Epigenetic derep: -1%; TRHR ag: 0; MBNL1-CUG inh: 19%; TRHR enhancer: 33*; IL-2 act: 0

Results for CCOc1ccccc1NC(=O)Cn1c(=O)n(-c2ccc(C)c(C)c2)c(=O)c2c(C)c(C(=O)N(C)C)sc21 ?
Epigenetic derep: -1%; TRHR ag: 0; TRHR enhancer: -1

How did Cc1cc(C)n(-c2nnc(Cl)c3ccccc23)n1 do in these assays?
CBFb RUNX1 block: 10%; Epigenetic derep: -1%; TRHR ag: 0; MBNL1-CUG inh: -5%; TRHR enhancer: -14; IL-2 act: -1

How did O=C1C=C(N(CCO)Cc2ccccc2)c2ccccc2C1=O do in these assays?
CBFb RUNX1 block: -14%; Epigenetic derep: 0%; TRHR ag: 0; MBNL1-CUG inh: inconclusive; TRHR enhancer: 39*; IL-2 act: -1

Results for Cc1cc(C)c(NC(=O)c2ncoc2-c2ccco2)c(C)c1 ?
Epigenetic derep: 12%; TRHR ag: 1; TRHR enhancer: 1

What do the screens show for `CC(C)/C=C/CN1CCN(CCCc2ccccc2)C(CCO)C1` (stereo unspecified)?
TRHR ag: 0; MBNL1-CUG inh: -4%; TRHR enhancer: 34*; IL-2 act: 0

What do the screens show for `Cc1ccc2[nH]c(O)c(N=NC(=O)CCc3ccccc3)c2c1Br`?
CBFb RUNX1 block: -6%; Epigenetic derep: 11%; TRHR ag: 1; MBNL1-CUG inh: -1%; TRHR enhancer: 32*; IL-2 act: 3

Results for CCCCNc1nc(Oc2ccc(=O)n(-c3ccccc3)n2)nc(N(CC)CC)n1 ?
Epigenetic derep: -5%; TRHR ag: 0; TRHR enhancer: 8

How did Oc1ccccc1-c1nc(NC2CCCC2)c2ccccc2n1 do in these assays?
TRHR ag: -1; MBNL1-CUG inh: 3%; TRHR enhancer: 31*; IL-2 act: -3

Results for COc1ccc(C(=O)n2nc(C)cc2C)cc1Br ?
CBFb RUNX1 block: 7%; Epigenetic derep: -4%; TRHR ag: 0; MBNL1-CUG inh: -2%; TRHR enhancer: -3; IL-2 act: -3

How did CCOC(=O)c1sc(NC(=O)C2c3ccccc3Oc3ccccc32)c(C(=O)OCC)c1C do in these assays?
Epigenetic derep: 2%; TRHR ag: -1; TRHR enhancer: 32*

What do the screens show for `Cn1nnnc1Sc1ncnc2scc(-c3ccccc3F)c12`?
TRHR ag: -1; TRHR enhancer: 5

What do the screens show for `COc1ccc2nc(NC(=O)CSc3ccccc3)sc2c1`?
CBFb RUNX1 block: -1%; Epigenetic derep: 0%; TRHR ag: -1; MBNL1-CUG inh: 3%; TRHR enhancer: 32*; IL-2 act: -1
